# Data from PubChem BioAssay (NCI).
# Values joined by “and” are separate entries in the source; they are usually repeats but may differ in a detail not shown here. Equal values may be shown once. About 83,000 compounds went through this panel and 20% of them were active in at least one assay; those are over-represented in the sample as a whole.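 The endpoint reported here, percent growth, reads 100 for growth as untreated, 0 for no net growth and -100 for all cells dead.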 Values without a mark were called inactive. Active and inactive are the calls of the source. How the source made its calls: active means growth percent below 10; inactive means the rest.
# What was measured:
# Test in all cases: NCI-60 one-dose screen, 48 h (100 = growth as untreated, 0 = no growth, -100 = all killed)
# Settings in all cases: 10 µM unless noted
# DU-145 prostate = tested on: DU-145 prostate
# K-562 leukemia = tested on: K-562 leukemia
# MALME-3M melanoma = tested on: MALME-3M melanoma
# MDA-MB-231 breast = tested on: MDA-MB-231 breast
# RXF 393 renal = tested on: RXF 393 renal
# SF-268 CNS = tested on: SF-268 CNS
# SF-295 CNS = tested on: SF-295 CNS
# SF-539 CNS = tested on: SF-539 CNS
# UACC-257 melanoma = tested on: UACC-257 melanoma
# M14 melanoma = tested on: M14 melanoma
SMILES,growth (DU-145 prostate),growth (K-562 leukemia),growth (MALME-3M melanoma),growth (MDA-MB-231 breast),growth (RXF 393 renal),growth (SF-268 CNS),growth (SF-295 CNS),growth (SF-539 CNS),growth (UACC-257 melanoma),growth (M14 melanoma)
O=C(N=Nc1c(O)[nH]c2ccccc12)Nc1ccc(Br)cc1,93.3%,79%,86.1%,110%,82.4%,86.2%,93%,83.6%,115%,89.8%
COc1ccc(/C=C/C(=O)c2cc3c(N)c(C(=O)Nc4ccccc4)sc3nc2C)cc1,10.9%,14.7%,58.1%,13.3%,-19.2% (active),22.6%,11.6%,-27.3% (active),69.5%,6.3% (active)
Cc1ccc(Cl)cc1N1CCN(C(=O)[C@@H]2C[C@@H]2c2ccc(F)cc2)CC1,114%,75.6%,95%,102%,103%,90.1%,88.9%,95.6%,95.4%,93.4%
COc1ccc(S(=O)(=O)Nc2cc(Sc3cccc4cccnc34)c(O)c3ccccc23)cc1,19.5%,-7.46% (active),6.25% (active),25%,18.8%,11.3%,22.3%,-6.48% (active),-17% (active),-13.4% (active)
Fc1ccccc1-c1cnn2cc(-c3ccccc3)cnc12,110%,83.5%,109%,108%,94.9%,88.9%,98.2%,103%,110%,105%
CCCCCCCCN(CCCCCCCC)CC(O)c1cc(Cl)ccc1OC (stereo not given),81.8%,50.1%,99.5%,51.6%,51.9%,84.4%,76.9%,77.8%,90.4%,84.9%
O=Nc1ccc(NO)c2ccccc12,107% and 98%,111% and 56.5%,118% and 69.6%,89% and 73.5%,114% and 97.2%,102% and 83.9%,99.3% and 121%,96.8% and 109%,104% and 52.4%,99.2% and 93.7%
Nc1c(C(=O)Nc2ccncc2)sc2nc3c(cc12)CCCCCCCC3,-75.5% (active),-52% (active),-84.6% (active),-72.7% (active),-80.6% (active),-62.4% (active),-77% (active),-91.7% (active),-75.7% (active),-80.1% (active)
Cc1ccc(S(=O)(=O)Nc2cc(Sc3ccccc3)c(O)c3ccccc23)cc1,84.3%,41.1%,77.7%,-1.57% (active),105%,65.8%,96.8%,92.9%,62.8%,107%
C=C(c1ccc(C(=O)O)cc1)c1cc2c(cc1C)C(C)(C)CCC2(C)C,94.4% and 92.3%,53.4% and 58.5%,64.9%,69.6% and 68.2%,94.9% and 105%,90.2% and 75.4%,38.5% and 48.8%,82.1% and 80.5%,94.9% and 90.3%,87% and 75.5%
COc1cc2nc3cc([N+](=O)[O-])ccc3c(NCCNCC(C)(C)O)c2cc1OC,-8.55% (active),1.28% (active),-74.4% (active),-28.5% (active),-47.3% (active),-10.8% (active),16.4%,-20.8% (active),-61.8% (active),-75.7% (active)
O=C(/C=C\c1ccc(Cl)c(Cl)c1)c1ccccc1,84.3% and 109%,32.7% and 95.9%,104% and 115%,108% and 99.7%,86.3% and 110%,98.4% and 103%,97.5% and 99.2%,111% and 110%,97.7%,97.2% and 115%
O=C(/C=C/C12c3ccccc3C(c3ccccc31)C1C(=O)NC(=O)C12)c1ccncc1 (stereo not given),13%,6.6% (active),37.1%,15%,13.4%,10.2%,28.4%,5.79% (active),32.3%,20.3%
O/N=C(/c1ccccc1)c1ccc2c3c(cccc13)CC2,107% and 105%,42.4% and 34.2%,87.6% and 91.9%,82.7% and 82.1%,81.9% and 64.7%,105% and 94.6%,82.1% and 83.3%,111% and 90.5%,83.2% and 87.2%,95.3% and 90.9%
COc1ccc(-c2nn3c(-c4cc(F)c(Cl)cc4Cl)nnc3s2)cc1,77.3%,16.1%,41.4%,55.2%,61.4%,60.3%,13.1%,47%,72.6%,15.5%
Cc1ccc(-c2nc3nc(-c4ccc(F)cc4)nc(N4CCCNCC4)c3o2)cc1,-94.8% (active),-28.4% (active),-72.7% (active),-85.1% (active),-79.8% (active),-65.7% (active),-86.3% (active),-97.9% (active),-72.2% (active),-86.6% (active)
CC[C@]12CN3CCc4c([nH]c5ccccc45)[C@@](C(=O)OC)(c4cc5c(cc4OC)N(C)[C@H]4[C@@](O)(C(=O)OC)[C@H](OC(C)=O)[C@]6(CC)C=CCN7CC[C@]54[C@@H]76)CC(C3)[C@H]1O2 (stereo not given in full),-21.8% (active),16.6%,56.1%,-28.8% (active),10.2%,26.4%,-22.9% (active),2.86% (active),42.3%,-29.3% (active)
COc1cc2cc(NCc3ccncc3)nc(C)c2cc1OC,107%,126%,108%,85.9%,98.5%,81.9%,71.3%,89.3%,79.3%,82%
COc1cc(-c2[nH]ncc2Nc2ccc(Cl)cc2)cc(OC)c1OC,102%,47.2%,69.4%,62.6%,89.4%,84.5%,42.7%,70.1%,64.6%,71.3%
Cc1cccc(-c2nnc(SCC(=O)Nc3ncc(Cc4ccccc4)s3)n2N2C(=O)CSC2=S)c1,43.3%,77.6%,20.6%,10%,54.7%,78.3%,77.7%,36.6%,64.4%,51.1%
COc1ccc2c(O)c(/C=C3\N=Nc4nc(C)ccc43)oc2c1CC1CCNCC1,87.9%,49.3%,19.1%,34.6%,-0.196% (active),67.4%,90%,55.9%,74.5%,35.4%
Nc1[nH]nc(Nc2ccccc2)c1-c1nc2ccccc2s1,27.8%,4.83% (active),83.4%,-17% (active),36.3%,31%,28.6%,55.1%,50.6%,6.41% (active)
Nc1nc(Nc2ccc(F)cc2)nn1C(=O)c1cc(Cl)ccc1Cl,78.8%,97.4%,108%,88.2%,21.8%,74.9%,94.3%,72.8%,106%,86.8%
